Assay [1] can be described thus: qHTS assay to identify small molecule agonists of the vitamin D receptor (VDR) signaling pathway - cell viability counter screen (AID 743224). Also: series mostly up to about 63 µM; nearly all actives have a fitted effect of over 50% in size. In short, it runs like this: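 Compounds were pin-transferred onto VDR-bla cells plated 4 h earlier; following 16 h incubation at 37C, cell viability was quantified by CellTiter-Glo luminescence after 30 min at room temperature.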
Background: qHTS replaces the single test concentration by a dilution series.

Assay [2] can be described thus: qHTS assay to identify small molecule antagonists of the vitamin D receptor (VDR) signaling pathway - cell viability counter screen (AID 743225). Also: nearly all actives have a fitted effect of over 50% in size. The method in brief: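 Compounds were pinned onto VDR-bla HEK 293T cells together with 1-alpha,25-dihydroxyvitamin D3 at 3 nM final. After 16 h at 37C and 5% CO2 plus the reporter readout, cell viability was measured by CellTiter-Glo luminescence (30 min, room temperature).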

A short description of assay [3]: qHTS assay to identify small molecule agonists of the NFkB signaling pathway (AID 1159509; active = well fitted curve in the direction sought with a large enough effect in the signal ratio in the repeat runs, not every such curve was filed as active; the % refers to the signal ratio; also: series mostly up to about 61 µM). In short, it runs like this: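 Readout: FRET fluorescence, 405 nm excitation, 460/530 nm emission; beta-lactamase expression disrupts FRET. Cells: ME-180 stably carrying NF-kB-driven bla reporter. Compound exposure 5 hr, 37 C, 5% CO2.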
The nature of assay [4]: qHTS assay to identify small molecule agonists of the NFkB signaling pathway - cell viability counter screen (AID 1159515; calls by dose curve; also: series mostly up to about 61 µM; nearly all actives have a fitted effect of over 55% in size). In short, it runs like this:
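Parallel cytotoxicity counter screen in ME-180 cells carrying an NFkB-response-element beta-lactamase reporter, 2,000 cells/well. Compound exposure lasted 5 hr at 37 C, 5% CO2. Cell viability was quantified by CellTiter-Glo luminescence.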

A short description of assay [5]: qHTS assay to identify small molecule agonists of the endoplasmic reticulum stress response signaling pathway (AID 1159516; active = well fitted activation curve with a large enough effect in the signal ratio in the repeat runs, not every such curve was filed as active; the % refers to the signal ratio). In short, it runs like this:
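Using a HeLa line with an ESRE-driven beta-lactamase gene, agonist activity was measured by FRET substrate fluorescence (460 and 530 nm emission) after cells were treated with compounds for 5 hr at 37 C and 5% CO2.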

Assay [6] in a line: qHTS assay to identify small molecule agonists of the endoplasmic reticulum stress response signaling pathway - cell viability counter screen (AID 1159517; calls by dose curve;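 also: HeLa cells carrying an ER stress response element beta-lactamase reporter; series mostly up to about 61 µM; nearly all actives have a fitted effect of over 50% in size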). In short, it runs like this:
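Cytotoxicity of test compounds toward ESRE-bla HeLa cells was assessed after 5 hr exposure. The luminescent CellTiter-Glo signal was measured 30 min after reagent addition.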

Assay [7] in a line: qHTS assay to identify small molecule antagonists of the retinoid-related orphan receptor gamma (ROR-gamma) signaling pathway - cell viability counter screen (AID 1159520). Also: nearly all actives have a fitted effect of over 50% in size. In short, it runs like this:
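Tet-on ROR gamma CHO cells (1,000/well) were plated 4 hr, given compounds in DMSO for 2 hr at 37 C, then induced with 1 uM final doxycycline for 16 hr. Viability was read as ATP by CellTiter-Glo luminescence after 30 min.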

The target of assay [8] is Nuclear receptor ROR-gamma (Homo sapiens) (UniProt P51449). Briefly: qHTS assay to identify small molecule antagonists of the retinoid-related orphan receptor gamma (ROR-gamma) signaling pathway (AID 1159521). The method in brief:
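Test compounds were applied to Tet-on RORγ CHO cells 2 h ahead of doxycycline hyclate (1 uM final). Luciferase reporter activity was quantified by luminescence after 16 h at 37 C and 5% CO2.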

A short description of assay [9]: qHTS assay to identify small molecule agonists of the AP-1 signaling pathway - cell viability counter screen (AID 1159525; calls by dose curve; also: nearly all actives have a fitted effect of over 55% in size). The method in brief: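 Each titration point was normalised to DMSO and tetra n-octyl ammonium bromide controls. The read was Cell Titer Glo luminescence after 30 min at RT, following 5 h compound exposure of ME-180 AP-1-bla cells at 37 °C.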

Assay [10] can be described thus: qHTS assay to identify small molecule agonists of the AP-1 signaling pathway (AID 1159526; calls by dose curve).
In assay [11] the target is Retinoic acid receptor RXR-alpha (Homo sapiens) (UniProt P19793). The experiment in a line: qHTS assay to identify small molecule agonists of the RXR signaling pathway (AID 1159527; calls by dose curve; also: nearly all actives have a fitted effect of over 35% in size; also: potency is read from the fitted curve at half-maximal effect). The method in brief:
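Using 9-cis retinoic acid as the reference agonist, chemicals were tested in HEK 293T cells […] for 16 hr; substrate loading lasted 2 hr at room temperature.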

Assay [12] is described as follows: qHTS assay to identify small molecule agonists of the RXR signaling pathway - cell viability counter screen (AID 1159529). The method in brief: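 Compounds dissolved in DMSO were pinned onto HEK 293T cells carrying a beta-lactamase reporter under RXR-alpha control and incubated 16 hr. Cytotoxicity was then quantified by CellTiter-Glo luminescence.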
Assay [13] in a line: qHTS assay to identify small molecule antagonists of the retinoid acid receptor (RAR) signaling pathway - cell viability counter screen (AID 1159551). Also: nearly all actives have a fitted effect of over 35% in size. The method in brief:
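ATP-based viability, C3RL4 cells, 6 h at 37 C with 1 uM final retinol co-added after compound; luminescence read 30 min post CellTiter-Glo, RT.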

Assay [14] can be described thus: qHTS assay to identify small molecule antagonists of the retinoic acid receptor (RAR) signaling pathway (AID 1159552; also: nearly all actives have a fitted effect of over 50% in size). In short, it runs like this: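 Test chemicals and DMSO controls were pin-transferred onto C3RL4 cells a day after seeding; retinol (1 uM final) followed at once. Luminescent reporter output was quantified after 6 hr of co-incubation and 30 min with detection reagent.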

Assay [15] can be described thus: qHTS assay to identify small molecule agonists of the retinoic acid receptor (RAR) signaling pathway (AID 1159553). Also: potency is read from the fitted curve at half-maximal effect. In short, it runs like this: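 Quantitative high-throughput format: the Tox21 10K library was tested on C3RL4 RARE-luciferase cells for 6 hr at 37 C and 5% CO2, with luminescence measured after a 30 min room-temperature reagent step.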
A short description of assay [16]: qHTS assay to identify small molecule antagonists of the estrogen related receptor (ERR) signaling pathway - cell viability counter screen (AID 1224818).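 Also: series mostly up to about 46 µM; viability measured after 17.5 h of compound exposure.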 In short, it runs like this:
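Quantitative high-throughput viability counter screen in ERR cells. Compounds (DMSO) incubated 17.5 h at 37 C; read-out was CellTiter-Fluor fluorescence.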

The nature of assay [17]: qHTS assay to identify small molecule antagonists of the estrogen related receptor signaling pathway with the pleiotropic PPARgamma coactivator (PGC) cell viability counter screen (AID 1224822; also: series mostly up to about 46 µM). In short, it runs like this:
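Cytotoxicity in the PGC/ERR cell line is assessed with CellTiter-Fluor, read as fluorescence intensity 30 min after reagent addition, following 17.5 h compound treatment at 37 C.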

Where “and” joins values, the source holds several entries; their conditions need not be identical. Equal values may be shown once. Records with an inconclusive call do not appear. A structure can be active in one record and inactive in another. Calls of active or inactive are those of the source. Unless noted, calls follow the shape of the dose curve; as a rule, active = well fitted curve in the direction sought with a large enough effect in the repeat runs; inconclusive = weak or mixed curves; inactive = no such curve, though single readings can be large; an effect the other way counts as inactive or inconclusive.

Sequence of Retinoic acid receptor RXR-alpha (Homo sapiens) (P19793 whole entry, looked up): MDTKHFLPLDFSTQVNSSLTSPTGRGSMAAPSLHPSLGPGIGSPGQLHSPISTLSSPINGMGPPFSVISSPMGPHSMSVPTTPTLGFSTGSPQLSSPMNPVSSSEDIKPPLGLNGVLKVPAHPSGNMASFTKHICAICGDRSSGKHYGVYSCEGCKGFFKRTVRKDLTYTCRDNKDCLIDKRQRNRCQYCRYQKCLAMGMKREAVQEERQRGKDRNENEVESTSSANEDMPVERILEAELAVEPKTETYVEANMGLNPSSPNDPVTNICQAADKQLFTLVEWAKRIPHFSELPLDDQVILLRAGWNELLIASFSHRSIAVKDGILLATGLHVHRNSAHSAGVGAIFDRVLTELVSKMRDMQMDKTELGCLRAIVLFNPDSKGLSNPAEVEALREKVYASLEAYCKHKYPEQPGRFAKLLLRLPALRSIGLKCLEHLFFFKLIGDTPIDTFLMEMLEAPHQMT

In the case of `C=C(C)C(=O)OCC(C)C`, the compound was classed as inactive in assay [1], in assay [2], in assay [3], in assay [4], in [5] and in assay [7]. Besides, the outcome in assay [9], in assay [12], in assay [13] and in [14] was inactive. For the same compound, the Potency result in [6], in [8], in [10], in [11] and in assay [15] was “inactive” each time.
As to `CC(C)CCCCCCCOC(=O)CCCCC(=O)OCCCCCCCC(C)C`, the outcome in [1], in assay [2], in [3], in assay [4], in assay [5] and in assay [7] was inactive. For the same compound, the outcome in assay [9] and in assay [13] was inactive. Moreover, the Potency result in [6], in assay [8], in assay [10], in assay [11] and in assay [15] was “inactive” in each case.
Consider `O=C(O)c1ccc(S(=O)(=O)N(Cl)Cl)cc1`, for which the compound was classed as inactive in assay [1], in assay [2], in assay [3], in [4], in [5] and in [7]. Besides, the compound was called inactive in [9], in assay [12] and in assay [13]. Moreover, the Potency entry in [6], in assay [8], in assay [10], in [11] and in assay [15] was “inactive” in each case.
In the case of `CCCCCCCO`, the call in [1], in assay [2], in assay [3], in assay [4], in assay [5] and in assay [7] was inactive. Moreover, the result in assay [9] and in assay [13] was inactive. The Potency result in [6], in assay [8], in [10], in assay [11] and in assay [15] was “inactive” in each case.
Consider `Cc1ccc2ncccc2c1`, for which the outcome in assay [1], in assay [2], in assay [3], in assay [4], in assay [5] and in [7] was inactive. Further, the compound was called inactive in assay [9], in assay [12], in [13] and in assay [14]. In addition, the Potency entry in [6], in assay [8], in assay [10] and in assay [15] was “inactive” each time. In assay [11], the Potency entry is “inactive and 13.8 µM (active)”.
For `CCOCC(=O)O`, the call in [1], in assay [2], in [3], in assay [4], in [5] and in [7] was inactive. Besides, the result in assay [9] and in assay [13] was inactive. Moreover, the Potency entry in [6], in assay [8], in assay [10], in [11] and in assay [15] was “inactive” in each case.
As for `CNC(=O)Oc1ccc2c(c1)[C@]1(C)CCN(C)[C@@H]1N2C`, the result in [1], in assay [2], in assay [3], in assay [4], in [5] and in [7] was inactive. Further, the call in assay [9], in assay [12], in [13], in assay [16] and in assay [17] was inactive. Moreover, the Potency entry in assay [8], in [10] and in assay [11] was “inactive” in each case.
On to `CCCCOC(=O)c1ccc(N)cc1`, for which the compound was called inactive in assay [1], in assay [2], in assay [3], in [4], in [5] and in [7]. The outcome in [9], in assay [12] and in [13] was inactive. Further, the Potency entry in [8], in assay [10] and in assay [11] was “inactive” throughout. The Potency in assay [15] was 26.9 µM (active) and 21.1 µM (active).
Turning to `OC1C(O)C(O)C(O)C(O)C1O` (stereo not drawn), the call in [1], in assay [2], in assay [3], in [4], in [5] and in [7] was inactive. The outcome in [9], in assay [12] and in assay [13] was inactive. For the same compound, the Potency entry in assay [6], in assay [8], in [10] and in assay [11] was “inactive” throughout.
In the case of `COc1ccc(OC)cc1`, the outcome in assay [1], in assay [2], in assay [3], in [4], in assay [5] and in [7] was inactive. The call in assay [9], in [12] and in [13] was inactive. Also, the Potency result in [8], in assay [10] and in assay [11] was “inactive” in each case.
In the case of `Nc1ccc(Cl)c(N)c1`, the outcome in [1], in [2], in assay [3], in [4], in assay [5] and in assay [7] was inactive. The result in [9], in assay [13] and in assay [14] was inactive. The Potency result in [6], in assay [8], in [10] and in assay [11] was “inactive” in each case. Also, the Potency in [15] was 68.6 µM (active).
For the compound `C[C@]12CC[C@@H]3c4ccc(O)cc4CC[C@H]3[C@@H]1C[C@@H](O)[C@@H]2O`, the compound was classed as inactive in assay [1], in assay [2], in [3], in [4], in assay [5] and in [7]. Besides, the compound was called inactive in assay [9], in assay [12] and in [13]. For the same compound, the Potency entry in [6], in assay [8], in assay [10], in assay [11] and in assay [15] was “inactive” in each case.
Take `CC(CCO)CC(C)(C)C` (stereo not drawn): the compound was classed as inactive in [1], in [2], in assay [3], in assay [4], in assay [5] and in [7]. Also, the compound was classed as inactive in assay [9] and in assay [13]. Further, the Potency result in assay [6], in [8], in assay [10], in [11] and in [15] was “inactive” throughout.
Consider `CC(C)(C)c1cc(Cc2cc(C(C)(C)C)c(O)c(C(C)(C)C)c2)cc(C(C)(C)C)c1O`, for which the compound was classed as inactive in assay [1], in assay [2], in assay [3], in [4], in assay [5] and in [7]. Moreover, the call in assay [9], in assay [12] and in assay [13] was inactive. Further, the Potency entry in assay [6], in [8], in assay [10], in assay [11] and in assay [15] was “inactive” in each case.
`CNC(=S)N(C)C`: the compound was classed as inactive in assay [1], in [2], in [3], in assay [4], in assay [5] and in [7]. Moreover, the result in assay [9], in [13] and in assay [14] was inactive. The Potency entry in assay [6], in [8], in assay [10], in assay [11] and in [15] was “inactive” each time.
`CCO[Si](CCC#N)(OCC)OCC`: the compound was called inactive in assay [1], in [2], in assay [3], in assay [4], in assay [5] and in [7]. The compound was called inactive in [9], in [12] and in assay [13]. For the same compound, the Potency entry in [8], in assay [10] and in assay [11] was “inactive” throughout.
For the compound `CCNc1cccc(C)c1`, the call in assay [1], in assay [3], in assay [4], in [5], in assay [7] and in [9] was inactive. For the same compound, the call in assay [12], in assay [13] and in assay [14] was inactive. Further, the Potency result in [6], in [8], in [10], in [11] and in [15] was “inactive” throughout.
As to `C=Cc1ccc(C)cc1`, the result in [1], in assay [2], in assay [3], in assay [4], in assay [5] and in [7] was inactive. For the same compound, the call in assay [9], in assay [12] and in [13] was inactive. The Potency result in [8], in [10], in [11] and in [15] was “inactive” in each case.
Consider `O=C1CCCC1`, for which the compound was classed as inactive in [1], in [2], in assay [3], in assay [4], in [5] and in [7]. For the same compound, the call in [9], in assay [12], in assay [13] and in assay [14] was inactive. For the same compound, the Potency entry in assay [6], in [8], in [10], in [11] and in [15] was “inactive” each time.

Source of the values: PubChem BioAssay (Tox21).
